The panel holds about 79,000 compounds, 15% with a hit somewhere; the sample as a whole holds those more often. Unmarked numbers belong to inactive results. Cut-off read from the data, not from the text of the source: active = growth inhibition above about 70%; inactive = the rest.

The first assay in a line: NCI Yeast Anticancer Drug Screen. Data for the rad50 strain (AID 155).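 Note: 0% = growth of vehicle-only cultures of the same strain.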 As to conditions: S. cerevisiae rad50 strain growth inhibition; at 50.0 µM; active compounds read high. An outline of the steps: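 Yeast carrying a defined DNA repair defect were exposed to test compounds, and growth was compared with vehicle-treated controls to give percent inhibition.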
Turning to `CN(C)C(C)(C)CC(C)(C)C`, the growth inhibition was 35.7%.

As for `O=C(NCO)c1ccccc1`, the growth inhibition is 36.2%.

`NC(N)=Nc1cc2ccccc2c2ccccc12`: the growth inhibition was -1.2%.

For the compound `CCOC(=O)Nc1cc2c(c(N)n1)N=C(c1ccccc1)CO2`, the growth inhibition is 37.5%.

Turning to `CC(C)CCCC(=O)O`, the growth inhibition is -9.7%.

As for `O=C(CCl)Nc1ccc2c(c1)C(=O)c1ccc(NC(=O)CCl)cc1C2=O`, the growth inhibition is 6.3%.

For the compound `COc1cc(C2c3cc4c(cc3C3OC(=O)C2C3CO)OCO4)cc(OC)c1OC` (configuration not stated), the growth inhibition was -7.4%.

Regarding `NCC(=O)CCC(=O)O`, the growth inhibition was 6.3%.

For the compound `COC(=O)c1ccc(C(C)C)cc1`, the growth inhibition is 2.95%.

For the compound `CN(C)CCN(C)CC(C)(C)C(=O)/C=C/c1ccc(Cl)cc1`, the growth inhibition is 27.9%.

With `Cc1cc2nc(CO)[nH]c2cc1C`, the growth inhibition was -2.95%.

On to `Oc1ccc(O)cc1`, for which the growth inhibition was 20.6%.

On to `COc1cc(OC)c2ccc(=O)oc2c1`, for which the growth inhibition was 27.2%.

As for `Cc1cc(NC(=O)CSCC(=O)O)no1`, the growth inhibition is -19.2%.

Regarding `O=C1Cc2ccccc2C(=O)O1`, the growth inhibition was 25.9%.

Regarding `COC(=O)c1cc(-c2ccc(Cl)c(Cl)c2)[nH]c(=O)c1C#N`, the growth inhibition is -16.9%.

Turning to `CC12CC3CC1C(C(=O)O2)C3C(=O)O` (configuration not stated), the growth inhibition was -20.6%.

Take `O=C(c1ccccc1)C1CCC1`: the growth inhibition is 22.6%.

With `CC(=O)OCC1CCCO1` (configuration not stated), the growth inhibition is -24.9%.

The next assay is described as follows: NCI Yeast Anticancer Drug Screen. Data for the mec2-1 strain (AID 157). Conditions: S. cerevisiae mec2-1 strain, at 50.0 µM, active compounds read high. A digest of the protocol: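 Strain: mec2-1 (DNA repair/cell cycle alteration). Compound exposure, then growth measured; inhibition expressed relative to vehicle.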
Take `COc1ccc(C(O)c2ccccc2)cc1` (configuration not stated): the growth inhibition was -17.4%.

On to `CCN(CC)c1ccc2nc3ccc(=[N+](CC)CC)cc-3oc2c1`, for which the growth inhibition is -192%.

In the case of `CC(C)COC(=O)COC(=O)OCCOCCOC(=O)OCC(=O)OCC(C)C`, the growth inhibition was -8.7%.

As to `COc1cc(/C=C/C(=O)c2ccccc2)cc(OC)c1OC`, the growth inhibition was -5.8%.

`S=C(Nc1ccccc1)N1CCCCC1`: the growth inhibition was 1.25%.

As to `Nc1ccc(CC(=O)O)c(N)c1`, the growth inhibition was -7.8%.

Turning to `CC1(O)OC(COc2ccc(Cl)cc2)COC1O` (configuration not stated), the growth inhibition is -8.65%.

Turning to `O/N=C/c1ccc(O)cc1O`, the growth inhibition was -5.45%.

`C/C(=C\c1cc(Cl)ccc1OCC(=O)O)[N+](=O)[O-]`: the growth inhibition is 56.1%.

As for `Nc1ccc(C(=O)c2ccc(N)c(Br)c2)cc1Br`, the growth inhibition was -0.85%.

For the compound `COC(=O)c1ccccc1Br`, the growth inhibition was 7.8%.

Regarding `CC1SC(N)=NC1=O` (configuration not stated), the growth inhibition was -6.7%.

As for `CCOC(=O)C(C#N)Cc1ccccc1` (configuration not stated), the growth inhibition was -2.15%.

With `CCCCCCCO`, the growth inhibition is -17.9%.

In the case of `COc1cc2c3cc1Oc1c(OC)c(OC)cc4c1C(Cc1ccc(O)c(c1)Oc1ccc(cc1)CC3N(C)CC2)N(C)CC4` (configuration not stated), the growth inhibition was 0.55%.

Take `Cc1ccc(Cl)cc1N1C(=O)CC(Sc2ccccc2N)C1=O` (configuration not stated): the growth inhibition was -2.8%.

As to `c1ccc(Sc2ccccc2)cc1`, the growth inhibition is 10.5%.

As to `C#C[C@H]1CCCCCC1O` (some centres not stated), the growth inhibition was 2%.

`CCOC(=O)c1coc(C(=O)OCC)c1C(=O)OCC`: the growth inhibition is -18.1%.

For `O=C1NC(=O)C2C(=O)NC(=O)C1C21CCc2ccccc21` (configuration not stated), the growth inhibition was -16.6%.

For `CN(C)C(C)(C)CC(C)(C)C`, the growth inhibition was 4%.

Regarding `O=C(NCO)c1ccccc1`, the growth inhibition is 1.95%.

On to `NC(N)=Nc1cc2ccccc2c2ccccc12`, for which the growth inhibition is -7.15%.

As for `CCOC(=O)Nc1cc2c(c(N)n1)N=C(c1ccccc1)CO2`, the growth inhibition was 27.7%.

In the case of `CC(C)CCCC(=O)O`, the growth inhibition is -7.5%.

For the compound `O=C(CCl)Nc1ccc2c(c1)C(=O)c1ccc(NC(=O)CCl)cc1C2=O`, the growth inhibition was -4.85%.

`COc1cc(C2c3cc4c(cc3C3OC(=O)C2C3CO)OCO4)cc(OC)c1OC` (configuration not stated): the growth inhibition was -9.95%.

`NCC(=O)CCC(=O)O`: the growth inhibition is -3.7%.

On to `COC(=O)c1ccc(C(C)C)cc1`, for which the growth inhibition is 11.8%.

Regarding `CN(C)CCN(C)CC(C)(C)C(=O)/C=C/c1ccc(Cl)cc1`, the growth inhibition is 3%.

With `Cc1cc2nc(CO)[nH]c2cc1C`, the growth inhibition was -40%.

On to `Oc1ccc(O)cc1`, for which the growth inhibition is 15%.

On to `COc1cc(OC)c2ccc(=O)oc2c1`, for which the growth inhibition is 8.4%.

In the case of `Cc1cc(NC(=O)CSCC(=O)O)no1`, the growth inhibition is -34.5%.

For `O=C1Cc2ccccc2C(=O)O1`, the growth inhibition is -16.5%.

With `COC(=O)c1cc(-c2ccc(Cl)c(Cl)c2)[nH]c(=O)c1C#N`, the growth inhibition is -18.9%.

Take `CC12CC3CC1C(C(=O)O2)C3C(=O)O` (configuration not stated): the growth inhibition is -27.5%.

With `O=C(c1ccccc1)C1CCC1`, the growth inhibition is -5.25%.

With `CC(=O)OCC1CCCO1` (configuration not stated), the growth inhibition is -9.45%.

A short description of a further assay: NCI Yeast Anticancer Drug Screen. Data for the sgs1 mgt1 strain (AID 161).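 Note: 0% = growth of cultures given vehicle only.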 As to conditions: S. cerevisiae sgs1 mgt1 strain, at 50.0 µM, active compounds read high. A digest of the protocol: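 Inhibition of yeast growth, normalised to vehicle-treated controls, is reported for a strain bearing genetic alterations in DNA damage repair.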
For the compound `COc1ccc(C(O)c2ccccc2)cc1` (configuration not stated), the growth inhibition was -34.9%.

Regarding `CCN(CC)c1ccc2nc3ccc(=[N+](CC)CC)cc-3oc2c1`, the growth inhibition was -187%.

As to `CC(C)COC(=O)COC(=O)OCCOCCOC(=O)OCC(=O)OCC(C)C`, the growth inhibition is 17.4%.

Turning to `COc1cc(/C=C/C(=O)c2ccccc2)cc(OC)c1OC`, the growth inhibition was -3%.

`S=C(Nc1ccccc1)N1CCCCC1`: the growth inhibition is -10.2%.

Regarding `Nc1ccc(CC(=O)O)c(N)c1`, the growth inhibition was -4.6%.

Regarding `CC1(O)OC(COc2ccc(Cl)cc2)COC1O` (configuration not stated), the growth inhibition is 4.7%.

For the compound `O/N=C/c1ccc(O)cc1O`, the growth inhibition was -32.1%.

As for `C/C(=C\c1cc(Cl)ccc1OCC(=O)O)[N+](=O)[O-]`, the growth inhibition was 44.5%.

On to `Nc1ccc(C(=O)c2ccc(N)c(Br)c2)cc1Br`, for which the growth inhibition was 6.6%.

Turning to `COC(=O)c1ccccc1Br`, the growth inhibition is 3.4%.

As to `CC1SC(N)=NC1=O` (configuration not stated), the growth inhibition is 0.25%.

For `CCOC(=O)C(C#N)Cc1ccccc1` (configuration not stated), the growth inhibition was -3.85%.

Consider `CCCCCCCO`, for which the growth inhibition was -28.8%.

On to `COc1cc2c3cc1Oc1c(OC)c(OC)cc4c1C(Cc1ccc(O)c(c1)Oc1ccc(cc1)CC3N(C)CC2)N(C)CC4` (configuration not stated), for which the growth inhibition was 0.65%.

For `Cc1ccc(Cl)cc1N1C(=O)CC(Sc2ccccc2N)C1=O` (configuration not stated), the growth inhibition is 28.4%.

Take `c1ccc(Sc2ccccc2)cc1`: the growth inhibition was -8.5%.

As to `C#C[C@H]1CCCCCC1O` (some centres not stated), the growth inhibition is -1.35%.

Regarding `CCOC(=O)c1coc(C(=O)OCC)c1C(=O)OCC`, the growth inhibition is 5.25%.

Turning to `O=C1NC(=O)C2C(=O)NC(=O)C1C21CCc2ccccc21` (configuration not stated), the growth inhibition is -23.5%.

Regarding `CN(C)C(C)(C)CC(C)(C)C`, the growth inhibition is 15.7%.

As to `O=C(NCO)c1ccccc1`, the growth inhibition was -1.65%.

In the case of `NC(N)=Nc1cc2ccccc2c2ccccc12`, the growth inhibition is -7.5%.

Regarding `CCOC(=O)Nc1cc2c(c(N)n1)N=C(c1ccccc1)CO2`, the growth inhibition was 34%.

As to `CC(C)CCCC(=O)O`, the growth inhibition is -1.25%.

On to `O=C(CCl)Nc1ccc2c(c1)C(=O)c1ccc(NC(=O)CCl)cc1C2=O`, for which the growth inhibition was 4.15%.

`COc1cc(C2c3cc4c(cc3C3OC(=O)C2C3CO)OCO4)cc(OC)c1OC` (configuration not stated): the growth inhibition was -14.5%.

Take `NCC(=O)CCC(=O)O`: the growth inhibition is 0.5%.

Take `COC(=O)c1ccc(C(C)C)cc1`: the growth inhibition was -1.35%.

As to `CN(C)CCN(C)CC(C)(C)C(=O)/C=C/c1ccc(Cl)cc1`, the growth inhibition was 9%.

Consider `Cc1cc2nc(CO)[nH]c2cc1C`, for which the growth inhibition is -24.2%.

Regarding `Oc1ccc(O)cc1`, the growth inhibition was -0.45%.

As for `COc1cc(OC)c2ccc(=O)oc2c1`, the growth inhibition is 16.1%.

With `Cc1cc(NC(=O)CSCC(=O)O)no1`, the growth inhibition was -2.45%.

As for `O=C1Cc2ccccc2C(=O)O1`, the growth inhibition was 1.95%.

For the compound `COC(=O)c1cc(-c2ccc(Cl)c(Cl)c2)[nH]c(=O)c1C#N`, the growth inhibition was -27.9%.

`CC12CC3CC1C(C(=O)O2)C3C(=O)O` (configuration not stated): the growth inhibition is -25.8%.

For the compound `O=C(c1ccccc1)C1CCC1`, the growth inhibition is 10.2%.

Regarding `CC(=O)OCC1CCCO1` (configuration not stated), the growth inhibition was -21.1%.

For the origin of these results see PubChem BioAssay (NCI).
